Active and inactive are the calls of the source.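 The calls were made as follows, unless noted: active = inhibition above 20% together with a positive visual image hit; inconclusive = visual image hit but inhibition not above 20%; inactive = no visual image hit.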
Columns and labels:
[1] = inhibitors of TNFa-induced NFkB p65 translocation, primary screen, imaging, HUVEC, MLSMR starter and 10KST1 sets (AID 438); details: HUVEC TNFa-induced p65 nuclear translocation; cell count: measured here: nuclei count (cytotoxicity indicator), at 2.08 µM; inhibition: at 2 µM, stronger effect = higher value, 0% TNFa-plus-vehicle, 100% no-TNFa wells;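 also: compound added about 3h40 before a 20 min TNFalpha stimulation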;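 as to inhibition: signal is the nuclear over cytoplasmic p65 intensity ratio per well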
[2] = reduction of polyQ htt aggregates in cells – imaging, exon1htt(103Q)mCFP cells, high-content imaging, primary screen (AID 483;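 active = visual image review flags a hit and inhibition of aggregation exceeds 20%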;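 also: compound exposure lasted 3 days before fixation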;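 as to nuclei count: percent of the per-plate median nuclei count of sample wells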); details: exon1htt(103Q)mCFP cell line, aggregate imaging, at 2 µM; inhibition of aggregation: stronger effect = higher value; nuclei count: measured here: cell count, toxicity
[3] = endothelial E-selectin expression blockers – imaging, HUVEC, immunofluorescence, MLSMR starter and 10KST1 sets, primary screen (AID 487;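 active = visually confirmed hit in the image check and inhibition above 20%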;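 as to inhibition: signal is fraction of cell area covered by stained E-selectin grains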;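 as to nuclei count: 100% = median nuclei count of all wells on the same plate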); details: HUVEC TNFalpha-induced E-selectin immunofluorescence imaging, at 2 µM; inhibition: stronger effect = higher value; nuclei count: measured here: cell number, toxicity
[4] = target: Voltage-gated potassium channel subunit beta-2 (Rattus norvegicus) (UniProt P62483); assay: inhibitors of rat Kvbeta2 reductase activity – biochemical, NADPH fluorescence, primary screen (AID 622;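 active = fluorescence slope higher than the sample average by over 3 SD, cut at about -0.22 in these data, passing the limit was not always enough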;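 also: slope of raw intensity against log time taken from 70 to 1610 s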); details: recombinant KvBeta, 4-cyanobenzaldehyde reduction, at 10 µM, stronger effect = higher value
Chain of Voltage-gated potassium channel subunit beta-2 (Rattus norvegicus) (P62483 whole entry, looked up): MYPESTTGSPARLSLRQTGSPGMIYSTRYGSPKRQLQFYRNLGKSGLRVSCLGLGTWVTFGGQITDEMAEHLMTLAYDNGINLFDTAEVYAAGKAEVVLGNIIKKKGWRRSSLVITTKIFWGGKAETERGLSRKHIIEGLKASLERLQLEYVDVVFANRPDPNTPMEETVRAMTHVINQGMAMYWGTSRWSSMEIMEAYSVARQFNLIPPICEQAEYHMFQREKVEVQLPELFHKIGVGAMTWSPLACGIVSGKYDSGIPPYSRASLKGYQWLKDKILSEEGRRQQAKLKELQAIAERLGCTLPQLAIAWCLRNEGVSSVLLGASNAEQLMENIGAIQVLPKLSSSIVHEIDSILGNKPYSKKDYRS

[5] = target: Voltage-gated potassium channel subunit beta-2 (Rattus norvegicus) (UniProt P62483); assay: enhancers of rat Kvbeta2 NADPH turnover – biochemical, NADPH fluorescence, primary screen (AID 623;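 active = NADPH fluorescence slope more negative than the mean of all samples by about 3 SD, 99.7% confidence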;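 also: fluorescence intensity change per second fitted from 20 to 320 s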); details: Recombinant KvBeta, NADPH fluorescence decrease slope, 10 min; at 10 µM; stronger effect = lower value
[6] = target: Alpha-2C adrenergic receptor (Homo sapiens) (UniProt P18825); assay: compounds altering alpha2C-coupled GIRK flux – cell-based, HEK293 alpha2C/GIRK1/2, thallium flux, primary screen (AID 624;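 active = fluorescence slope after compound addition differing from the mean of all screened samples at 99.7% confidence, in either direction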;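 also: slope of fluorescence ratio to pre-addition baseline per second over 15 to 24 s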); details: thallium flux BTC fluorescence, at 10 µM, actives lie on both sides
Chain of Alpha-2C adrenergic receptor (Homo sapiens) (P18825 whole entry, looked up): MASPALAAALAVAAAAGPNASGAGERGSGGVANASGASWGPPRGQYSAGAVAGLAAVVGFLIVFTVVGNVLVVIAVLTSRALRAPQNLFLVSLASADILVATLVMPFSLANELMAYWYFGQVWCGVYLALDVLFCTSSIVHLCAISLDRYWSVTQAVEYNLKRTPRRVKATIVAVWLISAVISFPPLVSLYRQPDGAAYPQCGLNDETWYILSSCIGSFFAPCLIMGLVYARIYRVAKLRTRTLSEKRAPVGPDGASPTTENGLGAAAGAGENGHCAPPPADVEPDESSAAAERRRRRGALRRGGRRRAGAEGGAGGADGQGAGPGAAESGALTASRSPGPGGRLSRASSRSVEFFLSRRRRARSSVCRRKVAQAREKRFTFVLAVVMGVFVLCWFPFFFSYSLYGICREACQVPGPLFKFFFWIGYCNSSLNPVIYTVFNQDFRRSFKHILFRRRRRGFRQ

[7] = blockers of RIG-like receptor reporter activation – cell-based, Sendai virus stimulus, luciferase, 10K MLSCN set, TLR/RLR signaling modifier project, primary screen (AID 602276;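 active = inhibition at or above 50% at 10 µM; inactive = inhibition below 50%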;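 also: firefly luciferase from ISG56 promoter only with Renilla not read in this screen; 0% = Sendai virus plus DMSO and 100% = medium plus DMSO without virus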); details: HEK293 RL24 IRF3 luciferase reporter, at 10 µM, stronger effect = higher value
[8] = TLR3 IRF3 reporter activation blockers – cell-based, poly I:C stimulus, luciferase, 10K MLSCN set, primary screen (AID 602277;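 active = inhibition of the reporter signal at or above 50%; inactive = inhibition below 50%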); details: HEK293-TLR3 RL24 IRF3 luciferase reporter, at 10 µM, stronger effect = higher value

SMILES | cell count [1] | inhibition [1] | inhibition of aggregation [2] | nuclei count [2] | inhibition [3] | nuclei count [3] | fluorescence slope [4] | NADPH fluorescence slope [5] | slope [6] | inhibition [7] | inhibition [8]
CCCc1cc(C(=O)Nc2ccccc2SC)no1 | 849 | 5.8% (inactive) | -12.6% (inactive) | 108% | -35.7% (inactive) | 121% | -0.597 (inactive) | -2.4e-05 (inactive) | 0.00474 (inactive) | -22% (inactive) | -51.6% (inactive)
Cc1nn(C(=O)c2cc3sccc3[nH]2)c(C)c1C | 574 | -11.9% (inactive) | 0.1% (inactive) | 95.1% | -65.4% (inactive) | 104% | -0.416 (inactive) | -2.7e-05 (inactive) | 0.00333 (inactive) | -8.25% (inactive) | -82.9% (inactive)
COCCN(C(=O)c1csnn1)C(C(=O)NC(C)(C)C)c1cccc(OC)c1 (stereo not drawn) | 684 | -1.7% (inactive) | -26.8% (inactive) | 76.2% | 0.2% (inactive) | 102% | -0.515 (inactive) | -2.6e-05 (inactive) | 0.00595 (inactive) | 17% (inactive) | 14.6% (inactive)
CCOC(=O)CSc1nnc(CCc2nc3ccccc3[nH]2)n1C | 349 | -1% (inactive) | 23.8% (inactive) | 73% | 12.7% (inactive) | 93.2% | -0.441 (inactive) | -2.8e-05 (inactive) | 0.00684 (inactive) | -7.44% (inactive) | 100% (active)
CN(C)c1oc(-c2ccccc2F)nc1C#N | 576 | 5.5% (inactive) | 10.1% (inactive) | 104% | -56.7% (inactive) | 111% | -0.355 (inactive) | -1.3e-05 (inactive) | 0.00727 (inactive) | -3.37% (inactive) | -12.5% (inactive)
CCOC(=O)CNC(=O)CSc1nc(N(C)C)nc(N2CCOCC2)n1 | 580 | 5.1% (inactive) | -7.9% (inactive) | 110% | -71.8% (inactive) | 111% | -0.517 (inactive) | -4e-05 (inactive) | 0.00497 (inactive) | 18.7% (inactive) | 26.3% (inactive)
O=C(COc1ccc2ccccc2c1)N1CCCC1 | 315 | -1.8% (inactive) | 4% (inactive) | 77.8% | -27.1% (inactive) | 97.9% | -0.28 (inactive) | -1.8e-06 (inactive) | 0.00518 (inactive) | -31.9% (inactive) | -85% (inactive)
c1ccc(Cn2nnnc2CN2CCN(c3ncccn3)CC2)cc1 | 717 | -8.1% (inactive) | -12.8% (inactive) | 114% | -11.1% (inactive) | 130% | -0.585 (inactive) | -4.5e-05 (inactive) | 0.0043 (inactive) | 11.4% (inactive) | 20.1% (inactive)
O=C(CC(C(=O)N1CCc2ccccc21)n1ccnc1)NCc1cccnc1 (stereo not drawn) | 655 | -2.2% (inactive) | 23.5% (inactive) | 122% | -67% (inactive) | 119% | -0.446 (inactive) | 9.2e-07 (inactive) | 0.00564 (inactive) | 10.8% (inactive) | 20.7% (inactive)
Cc1cn2c(-c3ccc(Cl)cc3)nnc2s1 | 752 | -1.6% (inactive) | 17.6% (inactive) | 98% | -81% (inactive) | 109% | -0.563 (inactive) | -4.1e-05 (inactive) | 0.00702 (inactive) | 6.2% (inactive) | 12.3% (inactive)
O=P(O)(CN1CCCCCC1)CN1CCCCCC1 | 575 | 13.9% (inactive) | -5.3% (inactive) | 107% | 6% (inactive) | 112% | -0.484 (inactive) | -5.2e-05 (inactive) | 0.0053 (inactive) | -7.54% (inactive) | 17.4% (inactive)
COc1ccccc1N1CCN(C(=O)C(Cc2ccccc2)NC(=O)C2CCCCC2)CC1 (stereo not drawn) | 370 | -0.9% (inactive) | 11.3% (inactive) | 65.4% | -114% (inactive) | 96.1% | -0.428 (inactive) | -0.000112 (inactive) | 0.00516 (inactive) | 0.074% (inactive) | 17.7% (inactive)
COc1cc(NC2c3ccccc3C(=O)N2c2ccc(C)cn2)cc(OC)c1OC (stereo not drawn) | 619 | 5.5% (inactive) | 11.3% (inactive) | 85.2% | -7.5% (inactive) | 109% | -0.593 (inactive) | 1.6e-05 (inactive) | 0.00732 (inactive) | -30.9% (inactive) | -44.7% (inactive)
CCOC(=O)N1CCN(S(=O)(=O)c2cc(Cl)ccc2Cl)CC1 | 357 | 5.2% (inactive) | 29.4% (inactive) | 95.3% | -221% (inactive) | 106% | -0.62 (inactive) | -2.7e-05 (inactive) | 0.00556 (inactive) | 14.8% (inactive) | 18.5% (inactive)
Cc1nnc(SCC(=O)N2CC(=O)Nc3ccccc32)n1-c1ccccc1 | 502 | -4.7% (inactive) | -14.7% (inactive) | 102% | -190% (inactive) | 134% | -0.483 (inactive) | -3.9e-05 (inactive) | 0.00543 (inactive) | 19.7% (inactive) | 22.4% (inactive)
CCCCS(=O)(=O)NC1=NCN(C2CCN(Cc3ccccc3)CC2)CN1 | 378 | -2.1% (inactive) | 17.7% (inactive) | 97.1% | -23.1% (inactive) | 113% | -0.572 (inactive) | -9.6e-05 (inactive) | 0.00667 (inactive) | 4.05% (inactive) | 18.7% (inactive)
Cc1c(C#N)c2ncnc(-c3ccccc3)c2n1-c1ccccc1 | 287 | 0.4% (inactive) | -11.3% (inactive) | 99.5% | -8.1% (inactive) | 108% | -0.448 (inactive) | -0.000103 (inactive) | 0.00601 (inactive) | 15.3% (inactive) | 34.5% (inactive)
CCOc1ccc(NC(=O)Cn2nnc(-c3ccccc3F)n2)cc1 | 513 | -2.7% (inactive) | 19% (inactive) | 88.3% | -32.4% (inactive) | 103% | -0.539 (inactive) | 2.1e-05 (inactive) | 0.00657 (inactive) | 9.14% (inactive) | 12.8% (inactive)
CC(C)COC(=O)NCC12C=CC(O1)C1C(=O)N(c3ccc(Cl)cc3)C(=O)C12 (stereo not drawn) | 280 | -0.5% (inactive) | -14.3% (inactive) | 104% | 5.7% (inactive) | 119% | -0.447 (inactive) | -0.000376 (inactive) | 0.005 (inactive) | -5.72% (inactive) | 0.93% (inactive)
COc1cccc(Nc2cc(C)nc3ccccc23)c1 | 259 | 2.1% (inactive) | 11.8% (inactive) | 78.5% | -1% (inactive) | 105% | -0.412 (inactive) | -6.3e-06 (inactive) | 0.00478 (inactive) | -11.6% (inactive) | 99.5% (active)
CCCC(=O)NCCc1cc2c(C)ccc(C)c2[nH]c1=O | 592 | -4.8% (inactive) | -1.1% (inactive) | 114% | -9% (inactive) | 117% | -0.557 (inactive) | -2.9e-05 (inactive) | 0.00601 (inactive) | 9% (inactive) | 10.9% (inactive)
CCN(CC)S(=O)(=O)N1CCC(C(=O)NC2CCCc3ccccc32)CC1 (stereo not drawn) | 690 | 5.7% (inactive) | -6.5% (inactive) | 95% | -8.8% (inactive) | 116% | -0.49 (inactive) | 8.8e-05 (inactive) | 0.00498 (inactive) | -11.5% (inactive) | -8.15% (inactive)
O=C(NC1CCCCC1)c1ccc(S(=O)(=O)N2CCCCC2)cc1 | 392 | 2.1% (inactive) | 5.8% (inactive) | 96.4% | -49.2% (inactive) | 119% | -0.588 (inactive) | 1.4e-05 (inactive) | 0.00499 (inactive) | -18.3% (inactive) | -7.9% (inactive)
CCc1nnc(NC(=O)c2cc3ccccc3oc2=O)s1 | 597 | -9.6% (inactive) | 15.7% (inactive) | 96.9% | -67.3% (inactive) | 96.3% | -0.57 (inactive) | -2e-05 (inactive) | 0.00433 (inactive) | -9.54% (inactive) | -77.5% (inactive)
CC1CC(C)CN(Cc2nc3c(c(=O)n(C)c(=O)n3C)n2Cc2ccccc2Cl)C1 (stereo not drawn) | 705 | -16.8% (inactive) | -2.3% (inactive) | 78% | 37.7% (inactive) | 88% | -0.482 (inactive) | -4.6e-05 (inactive) | 0.00565 (inactive) | -10.4% (inactive) | -1.1% (inactive)
CCCN(CC1CC1)C(=O)Nc1ccccc1C | 693 | -11.6% (inactive) | 9.8% (inactive) | 101% | -32.9% (inactive) | 103% | -0.529 (inactive) | 3.7e-05 (inactive) | 0.00657 (inactive) | -4.1% (inactive) | -19% (inactive)
Nc1nonc1N1CCCCC1 | 437 | -8.1% (inactive) | -6.7% (inactive) | 107% | 27.5% (inactive) | 104% | -0.474 (inactive) | -4.6e-05 (inactive) | 0.00308 (inactive) | 4.11% (inactive) | 26.3% (inactive)
CC/C(O)=C(/C#N)c1nnc2n1CCCCC2 | 446 | 3.6% (inactive) | -9.6% (inactive) | 115% | 47.8% (inactive) | 86.1% | -0.608 (inactive) | -2e-05 (inactive) | 0.00604 (inactive) | 7.71% (inactive) | 11.5% (inactive)

— PubChem BioAssay
